Measurements published in PubChem BioAssay AID624110 (Broad Institute, 2012).
A number with no mark means an inactive call.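 The calls were made as follows: active = signal falls with dose and the fitted half-maximal concentration is at most twice the highest valid tested dose; inconclusive = flat fit with a moderate signal drop, or unreliable fit; inactive = opposite effect, flat near zero, or potency past limit.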

Molecular target: PglD acetyltransferase (Campylobacter jejuni) (UniProt O86157)
Assay: inhibition of C. jejuni PglD N-acetyltransferase – biochemical, DTNB absorbance, Campylobacter jejuni, cherry-picked samples, dose response (AID 624110)
Conditions: purified C. jejuni PglD, DTNB absorbance 412 nm; series mostly up to 19.5 µM; normalized activity % vs neutral control (lower = more inhibition): at the top concentration

Sequence of PglD acetyltransferase (Campylobacter jejuni) (O86157 1-203): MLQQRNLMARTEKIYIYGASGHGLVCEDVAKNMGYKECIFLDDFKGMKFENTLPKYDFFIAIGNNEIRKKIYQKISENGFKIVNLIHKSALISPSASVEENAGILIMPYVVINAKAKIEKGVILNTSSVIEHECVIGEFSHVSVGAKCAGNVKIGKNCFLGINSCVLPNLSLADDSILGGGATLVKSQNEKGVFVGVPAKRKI

| SMILES | normalized activity % vs neutral control (lower = more inhibition) |
| --- | --- |
| CO[C@H]1CN(C)C(=O)c2cc(NC(C)=O)ccc2OC[C@@H](C)NC[C@@H]1C | 6.89% |
| O=C(C[C@@H]1C[C@@H]2c3cc(NC(=O)NC4CCCCC4)ccc3O[C@@H]2[C@@H](CO)O1)NCc1cccnc1 | 6.3% |
| CC=Cc1ccc2n(c1=O)C[C@@H]1[C@@H](CO)[C@H](C(=O)NCCOC)[C@H]2N1Cc1nccs1 (mixture of isomers) | -3.74% |
| CCC(=O)Nc1ccc2c(c1)OC[C@@H](C)N(Cc1ccccn1)C[C@@H](C)[C@H](OC)CN(C)C2=O | 0.696% |
| O=C(N[C@H]1C=C[C@@H](CC(=O)N2CCCCC2)O[C@H]1CO)c1ccc2c(c1)OCO2 | 5.79% |
| CO[C@@H]1CN(C)C(=O)c2ccc(NS(C)(=O)=O)cc2OC[C@@H](C)N(C(=O)C2CCOCC2)C[C@H]1C | -0.403% |
| COc1ccc(C#Cc2cnc3c(c2)C(=O)N([C@@H](C)CO)C[C@H](C)[C@H](CN(C)CC2CCCC2)O3)cc1 | 1.65% |
| C[C@H]1CN([C@@H](C)CO)C(=O)c2cccc(NC(=O)Nc3ccccc3)c2O[C@H]1CN(C)C | 1.83% [at 21 µM] |
| C[C@@H]1CN([C@@H](C)CO)C(=O)c2cc(NC(=O)Nc3ccc(F)cc3)ccc2O[C@@H]1CN(C)CC1CCCCC1 | 6.19% [at 21 µM] |
| C/C=C/c1cnc2c(c1)C(=O)N([C@@H](C)CO)C[C@H](C)[C@@H](CN(C)C(=O)c1cccnc1)O2 | 8.94% |
| CC(C)NC(=O)N(C)C[C@@H]1Oc2ccc(NC(=O)Cc3cn(C)c4ccccc34)cc2C(=O)N([C@H](C)CO)C[C@H]1C | -2.89% |
| CC(=O)N[C@H]1CC[C@H](CC(=O)NCc2ccc(Cl)cc2)O[C@H]1CO | -3.66% |
| O=C(C[C@@H]1CC[C@H]2[C@@H](COC[C@H](O)CN2C(=O)Nc2cccc(F)c2)O1)NCc1ccccc1F | 4.47% |
| O=C(C[C@@H]1CC[C@@H]2[C@H](COC[C@@H](O)CN2Cc2ccc(F)cc2)O1)N1CCc2ccccc2C1 | 3.26% |
| Cc1noc(C)c1NC(=O)Nc1cccc2c1O[C@H](CN(C)C(=O)Nc1cccc3ccccc13)[C@@H](C)CN([C@H](C)CO)C2=O | 7.55% |
| COCC#Cc1cnc2c(c1)C(=O)N([C@@H](C)CO)C[C@H](C)[C@@H](CN(C)C(=O)C1CCC1)O2 | 6.81% [at 21 µM] |
